Assay results as given in PubChem BioAssay AID1159580 (chemical genetic matrix, 2015).
Where “and” joins values, the source holds several entries; their conditions need not be identical. Identical values can stand only once. Hit rate of the full screen: of about 5,500 compounds, about 2,000 (36%) were called active. Roughly 18% stayed inconclusive and do not appear here. No stated cut-off is given here; in the data, active means normalized growth mostly below about 0.91 (no sharp cut-off); inconclusive means no clear call, values can overlap the other calls; inactive means mostly above about 0.92. Some of the results follow. Where a structure was tested more than once in an assay, its records may differ in their call.

Experiment: chemical genetic growth profiling, strain panel (AID 1159580);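 further: tested at 20 µM; growth read once vehicle control cultures reached saturation at 30 °C; 1 = growth at the plate median or of vehicle wells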
Conditions: growth OD

CCCCCCCCCCCCCCCCCC(=O)OC(CC(=O)O)C[N+](C)(C)C (stereo not drawn)
normalized growth (S. cerevisiae deletion strains, locus YAL013W, strain DEP1, stronger effect = lower value): 0.117 (active) | normalized growth (S. cerevisiae deletion strains, locus YAL040C, strain CLN3, stronger effect = lower value): 0.47 (active) | normalized growth (S. cerevisiae deletion strains, locus YBR021W, strain FUR4, stronger effect = lower value): 0.0953 (active) | normalized growth (S. cerevisiae deletion strains, locus YBR229C, strain ROT2, stronger effect = lower value): 1.03 (inactive) | normalized growth (S. cerevisiae deletion strains, locus YCL029C, strain bik1, stronger effect = lower value): 0.316 (active) | normalized growth (S. cerevisiae deletion strains, locus YCL061C, strain MRC1 (second series), stronger effect = lower value): 0.991 (inactive) | normalized growth (S. cerevisiae deletion strains, locus YDL035C, strain GPR1, stronger effect = lower value): 0.283 (active) | normalized growth (S. cerevisiae deletion strains, locus YDL074C, strain BRE1, stronger effect = lower value): 0.238 (active) | normalized growth (S. cerevisiae deletion strains, locus YDL101C, strain DUN1, stronger effect = lower value): 0.374 (active) | normalized growth (S. cerevisiae deletion strains, locus YDL134C, strain PPH21, stronger effect = lower value): 0.142 (active) | normalized growth (S. cerevisiae deletion strains, locus YDL185W, strain tfp1, stronger effect = lower value): 0.0578 (active) | normalized growth (S. cerevisiae deletion strains, locus YDL192W, strain arf1, stronger effect = lower value): 0.917 (active) | normalized growth (S. cerevisiae deletion strains, locus YDR101C, strain arx1, stronger effect = lower value): 0.679 (active) | normalized growth (S. cerevisiae deletion strains, locus YDR150W, strain NUM1, stronger effect = lower value): 0.583 (active) | normalized growth (S. cerevisiae deletion strains, locus YDR162C, strain NBP2, stronger effect = lower value): 0.0806 (active) | normalized growth (S. cerevisiae deletion strains, locus YDR318W, strain mcm21, stronger effect = lower value): 0.348 (active) | normalized growth (S. cerevisiae deletion strains, locus YDR363W, strain ESC2, stronger effect = lower value): 0.985 (inactive) | normalized growth (S. cerevisiae deletion strains, locus YDR388W, stronger effect = lower value): 0.0585 (active) | normalized growth (S. cerevisiae deletion strains, locus YDR502C, strain sam2, stronger effect = lower value): 0.619 (active) | normalized growth (S. cerevisiae deletion strains, locus YEL061C, strain CIN8, stronger effect = lower value): 0.44 (active) | normalized growth (S. cerevisiae deletion strains, locus YER002W, strain NOP16, stronger effect = lower value): 1.01 (inactive) | normalized growth (S. cerevisiae deletion strains, locus YER110C, stronger effect = lower value): 0.156 (active) | normalized growth (S. cerevisiae deletion strains, locus YER155C, strain BEM2, stronger effect = lower value): 0.274 (active) | normalized growth (S. cerevisiae deletion strains, locus YER167W, strain BCK2, stronger effect = lower value): 0.214 (active) | normalized growth (S. cerevisiae deletion strains, locus YGL078C, strain dbp3, stronger effect = lower value): 0.62 (active) | normalized growth (S. cerevisiae deletion strains, locus YGL086W, strain mad1, stronger effect = lower value): 0.23 (active) | normalized growth (S. cerevisiae deletion strains, locus YGL248W, strain PDE1, stronger effect = lower value): 0.153 (active) | normalized growth (S. cerevisiae deletion strains, locus YGR078C, strain PAC10, stronger effect = lower value): 0.976 (inactive) and 0.122 (active) | normalized growth (S. cerevisiae deletion strains, locus YGR135W, strain pre9, stronger effect = lower value): 0.185 (active) | normalized growth (S. cerevisiae deletion strains, locus YGR229C, strain SMI1, stronger effect = lower value): 0.797 (active) and 0.0756 (active) | normalized growth (S. cerevisiae deletion strains, locus YGR252W, strain gcn5, stronger effect = lower value): 0.155 (active) | normalized growth (S. cerevisiae deletion strains, locus YHR030C, strain SLT2, stronger effect = lower value): 0.109 (active) | normalized growth (S. cerevisiae deletion strains, locus YHR079C, strain IRE1 (second series), stronger effect = lower value): 0.585 (active) | normalized growth (S. cerevisiae deletion strains, locus YHR094C, strain hxt1, stronger effect = lower value): 0.608 (active) | normalized growth (S. cerevisiae deletion strains, locus YHR129C, strain ARP1, stronger effect = lower value): 0.637 (active) | normalized growth (S. cerevisiae deletion strains, locus YHR200W, strain rpn10, stronger effect = lower value): 0.871 (active) | normalized growth (S. cerevisiae deletion strains, locus YIL066C, strain RNR3, stronger effect = lower value): 0.0537 (active) | normalized growth (S. cerevisiae deletion strains, locus YIL073C, strain SPO22, stronger effect = lower value): 0.108 (active) | normalized growth (S. cerevisiae deletion strains, locus YIL125W, strain kgd1, stronger effect = lower value): 0.59 (active) | normalized growth (S. cerevisiae deletion strains, locus YIR030C, strain dcg1, stronger effect = lower value): 0.587 (active) | normalized growth (S. cerevisiae deletion strains, locus YJL095W, strain BCK1, stronger effect = lower value): 0.0851 (active) | normalized growth (S. cerevisiae deletion strains, locus YJL134W, strain LCB3, stronger effect = lower value): 1.01 (inactive) | normalized growth (S. cerevisiae deletion strains, locus YJL168C, strain set2, stronger effect = lower value): 0.956 (inactive) | normalized growth (S. cerevisiae deletion strains, locus YJL187C, strain SWE1 (second series), stronger effect = lower value): 0.571 (active) | normalized growth (S. cerevisiae deletion strains, locus YJR043C, strain POL32, stronger effect = lower value): 0.567 (active) | normalized growth (S. cerevisiae deletion strains, locus YJR075W, strain HOC1, stronger effect = lower value): 0.146 (active) | normalized growth (S. cerevisiae deletion strains, locus YKL009W, strain mrt4, stronger effect = lower value): 0.504 (active) | normalized growth (S. cerevisiae deletion strains, locus YKL068W, stronger effect = lower value): 1 (inactive) | normalized growth (S. cerevisiae deletion strains, locus YKL085W, strain MDH1 (second series), stronger effect = lower value): 0.56 (active) | normalized growth (S. cerevisiae deletion strains, locus YKL085W, strain MDH1, stronger effect = lower value): 0.56 (active) | normalized growth (S. cerevisiae deletion strains, locus YKL190W, strain CNB1, stronger effect = lower value): 0.0864 (active) | normalized growth (S. cerevisiae deletion strains, locus YKR001C, strain vps1, stronger effect = lower value): 0.89 (active) | normalized growth (S. cerevisiae deletion strains, locus YLR039C, strain RIC1, stronger effect = lower value): 1.1 (inactive) | normalized growth (S. cerevisiae deletion strains, locus YLR058C, strain SHM2, stronger effect = lower value): 0.598 (active) | normalized growth (S. cerevisiae deletion strains, locus YLR102C, strain apc9, stronger effect = lower value): 0.848 (active) | normalized growth (S. cerevisiae deletion strains, locus YLR262C, strain YPT6, stronger effect = lower value): 1.09 (inactive) | normalized growth (S. cerevisiae deletion strains, locus YLR268W, strain sec22, stronger effect = lower value): 0.168 (active) | normalized growth (S. cerevisiae deletion strains, locus YLR330W, strain CHS5, stronger effect = lower value): 0.0585 (active) | normalized growth (S. cerevisiae deletion strains, locus YLR342W, strain FKS1 (second series), stronger effect = lower value): 0.102 (active) | normalized growth (S. cerevisiae deletion strains, locus YLR371W, strain rom2, stronger effect = lower value): 0.9 (active) | normalized growth (S. cerevisiae deletion strains, locus YLR418C, strain cdc73, stronger effect = lower value): 0.101 (active) | normalized growth (S. cerevisiae deletion strains, locus YML016C, strain PPZ1, stronger effect = lower value): 0.229 (active) | normalized growth (S. cerevisiae deletion strains, locus YML032C, strain rad52, stronger effect = lower value): 0.499 (active) | normalized growth (S. cerevisiae deletion strains, locus YML124C, strain tub3, stronger effect = lower value): 0.88 (active) | normalized growth (S. cerevisiae deletion strains, locus YMR078C, strain ctf18, stronger effect = lower value): 0.392 (active) | normalized growth (S. cerevisiae deletion strains, locus YMR223W, strain ubp8, stronger effect = lower value): 0.406 (active) | normalized growth (S. cerevisiae deletion strains, locus YMR263W, strain SAP30, stronger effect = lower value): 1 (inactive) and 0.232 (active) | normalized growth (S. cerevisiae deletion strains, locus YMR307W, strain GAS1, stronger effect = lower value): 1.03 (inactive) and 0.297 (active) | normalized growth (S. cerevisiae deletion strains, locus YNL067W, strain RPL9B, stronger effect = lower value): 0.698 (active) | normalized growth (S. cerevisiae deletion strains, locus YNL128W, strain TEP1, stronger effect = lower value): 0.752 (active) | normalized growth (S. cerevisiae deletion strains, locus YNL153C, strain GIM3, stronger effect = lower value): 0.281 (active) | normalized growth (S. cerevisiae deletion strains, locus YNL175C, strain NOP13, stronger effect = lower value): 0.249 (active) | normalized growth (S. cerevisiae deletion strains, locus YNL197C, strain WHI3, stronger effect = lower value): 0.736 (active) | normalized growth (S. cerevisiae deletion strains, locus YNL224C, strain SQS1, stronger effect = lower value): 0.391 (active) | normalized growth (S. cerevisiae deletion strains, locus YNL233W, strain BNI4, stronger effect = lower value): 0.136 (active) | normalized growth (S. cerevisiae deletion strains, locus YNL250W, strain rad50, stronger effect = lower value): 0.69 (active) | normalized growth (S. cerevisiae deletion strains, locus YNL271C, strain bni1, stronger effect = lower value): 0.736 (active) | normalized growth (S. cerevisiae deletion strains, locus YNL298W, strain CLA4, stronger effect = lower value): 0.192 (active) | normalized growth (S. cerevisiae deletion strains, locus YNL307C, strain MCK1, stronger effect = lower value): 0.0704 (active) | normalized growth (S. cerevisiae deletion strains, locus YNL322C, strain KRE1, stronger effect = lower value): 0.983 (inactive) and 0.182 (active) | normalized growth (S. cerevisiae deletion strains, locus YNR052C, strain pop2, stronger effect = lower value): 0.961 (inactive) | normalized growth (S. cerevisiae deletion strains, locus YOL006C, strain TOP1, stronger effect = lower value): 0.101 (active) | normalized growth (S. cerevisiae deletion strains, locus YOL147C, strain pex11, stronger effect = lower value): 0.118 (active) | normalized growth (S. cerevisiae deletion strains, locus YOR061W, strain CKA2, stronger effect = lower value): 0.949 (inactive) | normalized growth (S. cerevisiae deletion strains, locus YOR069W, strain VPS5, stronger effect = lower value): 1 (inactive) | normalized growth (S. cerevisiae deletion strains, locus YOR083W, strain WHI5 (second series), stronger effect = lower value): 0.102 (active) | normalized growth (S. cerevisiae deletion strains, locus YOR136W, strain idh2, stronger effect = lower value): 0.773 (active) | normalized growth (S. cerevisiae deletion strains, locus YOR144C, strain elg1, stronger effect = lower value): 0.569 (active) | normalized growth (S. cerevisiae deletion strains, locus YOR184W, strain ser1, stronger effect = lower value): 0.0857 (active) | normalized growth (S. cerevisiae deletion strains, locus YOR316C, strain cot1, stronger effect = lower value): 0.582 (active) | normalized growth (S. cerevisiae deletion strains, locus YPL055C, strain LGE1, stronger effect = lower value): 0.892 (inactive) and 0.209 (active) | normalized growth (S. cerevisiae deletion strains, locus YPL241C, strain CIN2, stronger effect = lower value): 0.96 (inactive) and 0.778 (active) | normalized growth (S. cerevisiae deletion strains, locus YPR119W, strain clb2, stronger effect = lower value): 0.796 (active) | normalized growth (S. cerevisiae deletion strains, locus YPR141C, strain kar3, stronger effect = lower value): 1.05 (inactive) | normalized growth (S. cerevisiae deletion strains, locus YPR163C, strain tif3, stronger effect = lower value): 0.0804 (active) | normalized growth (S. cerevisiae deletion strains, locus YPR167C, strain met16, stronger effect = lower value): 0.587 (active) | normalized growth (S. cerevisiae deletion strains, strain wtn01, stronger effect = lower value): 0.303 (active) | normalized growth (S. cerevisiae strains, strain wild type, stronger effect = lower value): 0.51 (active)
